# PubChem BioAssay (NCI)
# The panel holds about 79,000 compounds, 15% with a hit somewhere; the sample as a whole holds those more often. Calls of active or inactive are those of the source. No stated cut-off is given here; in the data, active means growth inhibition above about 70%; inactive means the rest.
# Assay: NCI Yeast Anticancer Drug Screen. Data for the mgt1 strain (AID 153)
# Conditions: S. cerevisiae mgt1 mutant growth inhibition, hits give high values
# Method: Growth inhibition of yeast strains with defined genetic alterations is measured as a screen for potential anti-cancer activity. Selected strains with alterations in DNA damage repair or cell cycle control were exposed to compounds and growth inhibition was measured relative to vehicle treated controls. The strain used in this assay is mgt1
Structure (SMILES),growth inhibition (at 1.2 µM),growth inhibition (at 3.7 µM),growth inhibition (at 11.0 µM),growth inhibition (at 33.0 µM),growth inhibition (at 100.0 µM)
O=C1C2CC(Cl)C(SSC3CC4C(=O)N(SC(Cl)(Cl)C(Cl)Cl)C(=O)C4CC3Cl)CC2C(=O)N1SC(Cl)(Cl)C(Cl)Cl (stereo not given),68% (inactive),98% (active),99% (active),97% (active),92% (active)
Cc1c([N+](=O)[O-])oc2ccc3ccccc3c12,-8% (inactive),-1% (inactive),3% (inactive),8% (inactive),22% (inactive)
OC(c1ccc(Br)cc1)C(Cl)(Cl)Cl (stereo not given),20% (inactive),-1% (inactive),5% (inactive),89% (active),100% (active)
O=S(=O)(O)c1ccc(Cl)cc1.[Cd],0% (inactive),15% (inactive),27% (inactive),55% (inactive),77% (active)
CCCCN(CCCC)CC(C(C)=O)C(c1ccccc1)c1c(O)c2ccccc2oc1=O (stereo not given),1% (inactive),2% (inactive),3% (inactive),0% (inactive),-1% (inactive)
C[C@]12CCc3nonc3C1CC[C@@H]1C2CC[C@]2(C)C(=O)CCC12 (stereo not given in full),8% (inactive),6% (inactive),19% (inactive),42% (inactive),59% (inactive)
CCC1(O)C(=O)OCc2c1cc1n(c2=O)Cc2cc3ccccc3nc2-1 (stereo not given),-11% (inactive),-3% (inactive),-4% (inactive),-3% (inactive),10% (inactive)
C[CH2][Sn]1([CH2]C)[O]C2C(O)OC(CO)C(O)C2[O]1 (stereo not given),-19% (inactive),-21% (inactive),-3% (inactive),2% (inactive),69% (inactive)
